Screening results deposited in PubChem BioAssay by National Center for Advancing Translational Sciences (NCATS).
In the library only some 21% were active in any assay of this set; here they are far more common.
Pf growth 96h – P. falciparum growth inhibition at 96 hour, primary screen for plastid delayed-death inhibitors; Potency, µM (highest dose often 28.7 µM), for the others: at the top dose activity change, negative = inhibition, most hits filed as inhibitors; 320,000 tested, 6.9% active; P. falciparum luciferase reporter growth, 96 h; note: potency is the fitted concentration of half-maximal effect; % is set by controls: 0 for no effect and ±100 for the full control effect
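Compounds incubated with erythrocytes infected by luciferase-expressing P. falciparum (2% hematocrit, 0.05% parasitemia final) for 96 hours, 37 C in 5% CO2. Growth inhibition scored as decreased luciferase luminescence.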
Cycloheximide cs – counter-screen for Shiga toxin inhibitors: cycloheximide protein synthesis inhibition; cell reporter, cycloheximide protein synthesis inhibition counterscreen; max response, %; 300,000 tested, 12% active; AID 2314; in the data active = max response mostly above about 13%, no sharp cut-off; inactive = mostly below about 14%; note: read at 38.3 µM for the half of the compounds with a filed dose; 0% is about no effect
NS1 function inh – blocks influenza NS1 protein function; Potency, µM (titrated, usually from 46.1 µM), inactives show at the highest dose activity, positive = more growth; 270,000 tested, 0.4% active; calls by dose curve; note: potency is the fitted concentration of half-maximal effect; actives are rising curves; nearly all actives have a fitted effect of over 50% in size
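OD600 was taken as the measure of yeast growth restored by compound in an NS1-expressing S. cerevisiae strain. Cells had been washed out of glucose medium and diluted 1:100 into galactose -URA medium, pH 6.0.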
Pf growth 48h – P. falciparum growth inhibition at 48 hours (one generation); P. falciparum luciferase growth in erythrocytes, 48 h; Potency, µM (highest dose often 28.7 µM), inactives show at the highest dose activity change, negative = inhibition, most hits filed as inhibitors; 310,000 tested, 5.9% active; note: potency is the fitted concentration of half-maximal effect; % is set by controls: 0 for no effect and ±100 for the full control effect
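Read-out is firefly luciferase luminescence from an integrated reporter in P. falciparum, so falling signal marks reduced parasite growth. Infected erythrocytes were at 2% hematocrit and 0.1% parasitemia (final) in Albumax-supplemented RPMI 1640.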
Shiga toxin inh – Shiga toxin inhibition; inhibition, % at 38.7 µM; AID 2315; 290,000 tested, 9.2% active; Vero cells, Shiga toxin protein synthesis inhibition reporter; in the data active = inhibition mostly above about 28%, no sharp cut-off; inactive = mostly below about 43%; note: 0% is about no effect
Sm TGR block – S. mansoni TGR enzyme inhibition | purified TGR, DTNB reduction, TNB absorbance 405 nm | AID 485364 | 360,000 tested, 3% active | Potency, µM (titrated, usually from 114 µM), for the others: at the top dose activity change, negative = inhibition, usual class: inhibitors; note: potency is the fitted concentration of half-maximal effect; % is set by controls: 0 for no effect and ±100 for the full control effect; nearly all actives have a fitted effect of over 60% in size
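Kinetic colorimetric format: TGR-catalysed, NADPH-driven DTNB reduction monitored via TNB absorbance. Enzyme dispensed at 20 nM; compound exposure 15 min at room temperature before reaction start.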
The depositor's hits bear a star; i = inactive; ? = inconclusive; · = no result shown; [ ] = another dose, or the depositor's remark. Unless noted, calls come from the whole dose curve; as a rule, active = well fitted curve in the direction sought with a large enough effect; inconclusive = small, poorly fitted or top-dose-only effect, or another doubt; inactive = no such curve, though single readings can be large; an effect the other way counts as inactive or inconclusive.

SMILES | Pf growth 96h | Cycloheximide cs | NS1 function inh | Pf growth 48h | Shiga toxin inh | Sm TGR block
CN(C)C1C(=O)C(C(N)=O)C(=O)C2(O)C(=O)C3C(=O)c4c(O)cccc4C(C)(O)C3C(O)C12 (stereo not drawn) | 3µM* | -2 | · | 9.5µM* | -5 | ·
O=C(CS(=O)(=O)c1ccccc1)Nc1nnc(Cc2ccccc2)s1 | 27% | -2 | 8% | 27% | -5 | 16%
O=c1[nH]c(=O)n(-c2ccccc2)c(O)c1/C=C1/C(c2ccccc2)=Nc2ccccc21 | 9.3µM* | 48* | -31% | ? | 30* | -15%
Cc1ccc(S(=O)(=O)NC(=O)OC23COCN2COC3)cc1 | · | · | -8% | · | · | ·
CCOc1ccc(-c2cc(C(=O)NCCCOC)c3c(-c4ccc(CC)cc4)[nH]nc3n2)cc1 | · | · | · | · | · | 7%
COCCNC(=O)CCCn1c(=O)[nH]c2ccsc2c1=O | · | · | · | · | · | -5%
Cc1cc2ccccc2c(=O)n1CC(=O)N(C)c1ccc(F)cc1 | 10µM* | -2 | -2% | 11% | -3 | -6%
Cc1cc(C)nc(SCC(=O)OCN2C(=O)c3ccccc3C2=O)n1 | -24% | -2 | 3% | 1.9µM* | -28 | 0%
O=C(NCCCN1CCOCC1)c1ccc2c(=O)n(-c3ccc(F)c(Cl)c3)c(=S)[nH]c2c1 | 9% | -8 | -3% | ? | -10 | -13%
O=C(Cc1ccc([N+](=O)[O-])cc1)NCc1ccccc1Cl | -13% | -1 | 12% | 13% | 13 | 1%
CC(=O)Nc1ccc(S(=O)(=O)N(Cc2ccccc2)c2ccccc2F)cc1 | 159% | -2 | 0% | -17% | -6 | -4%
O=C(Nc1cccc(-c2nc3cc(Cl)ccc3o2)c1)C1CCCO1 (stereo not drawn) | · | 14* | -37% | 178% | 47 | -23%
CCc1cccc(NC(=O)Cn2c(=O)n(-c3cccc(Cl)c3)c(=O)c3c2c2cc(C)ccc2n3C)c1 | · | · | · | · | · | 6%
Cc1ccc(S(=O)(=O)n2nc(-c3ccc(Cl)cc3)nc2NCc2ccc(F)cc2)cc1 | · | · | · | · | · | 13%
O=C(COC(=O)/C=C/c1ccccc1Cl)NC(=O)Cc1ccccc1 | 2% | 7 | -6% | -3% | -9 | 4%
O=C(Nc1nnc(COc2ccc(Cl)cc2)s1)c1cccs1 | · | -2 | -55% | ? | -13 | 1%
O=C(COC(=O)CCC(=O)c1ccc(F)cc1)Nc1ccccc1 | 23% | -4 | -1% | 49% | 3 | 6%
O=C(/C=C/c1ccc(F)cc1)NCc1ccco1 | 8% | 46* | -5% | 6% | 94* | -9%
C/C(=N\NS(=O)(=O)c1ccccc1)c1cc(Cl)cc(Cl)c1O | 19% | -2 | · | -7% | -14 | -6%
O=C(Nc1ccc(Cl)cc1)C1CCCN(S(=O)(=O)c2ccc3[nH]c(=O)ccc3c2)C1 (stereo not drawn) | · | · | · | · | · | 2%
COc1ccc(-c2nc(CS(=O)CC(=O)NCc3ccc4c(c3)OCO4)c(C)o2)cc1OC (stereo not drawn) | ? | 5 | 14% | -9% | 8 | 40µM*
CCCn1c(NCc2ccco2)nc2ccccc21 | · | 1 | -1% | -22% | -10 | -1%
O=C(/C=C/c1cccs1)NC1CCCC1 | 34% | 18 | -10% | 21% | 48* | 7%
COc1ccccc1N=C1SCC(=O)N1c1ccccc1OC | -23% | -6 | -4% | -9% | -8 | 5%
Cc1cc(C)nc(/N=c2/ssnc2Cl)c1 | 8% | -3 | -225% | -26% | -6 | -5%
SMILES | Pf growth 96h | Cycloheximide cs | NS1 function inh | Pf growth 48h | Shiga toxin inh | Sm TGR block
COC(=O)CNC(=O)Cn1c(=O)n(Cc2ccc(F)cc2)c(=O)c2sccc21 | 12µM* | 2 | ? | 44% | 9 | 8%
Cc1cccc(Sc2ccc([N+](=O)[O-])cn2)c1 | 13% | -1 | -8% | 0% | 14 | 1%
COc1cccc(OC)c1C(=O)O/N=C(\N)c1ccncc1 | 12µM* | 23* | -1% | ? | -11 | -12%
CCCNC(=O)NC(=O)CSc1cccc(C(F)(F)F)c1 | 12% | 6 | · | 20% | 16 | 14%
CSc1n[nH]c(-c2ccc(C(F)(F)F)cc2)n1 | 87% | 41* | 1% | 66% | 107* | 10%
Cc1ccc2nc3n(c(=O)c2c1)CCCCC3 | 69% | 31* | 6% | 44% | 53* | 2%
c1cncc(-c2nc(NCCCN3CCOCC3)c3c4c(sc3n2)CCC4)c1 | ? | 7 | · | 12µM* | -4 | 2%
COc1ccc2ccc(O)c(CN3CCN(S(=O)(=O)c4cc([N+](=O)[O-])ccc4C)CC3)c2c1 | ? | · | · | ? | · | 1.6µM*
CC(C)Cc1nn2c(=O)cc(COC(=O)c3ccc4c(c3)OCO4)nc2s1 | · | · | · | · | · | -4%
COC(=O)c1sc(N2C(=O)c3oc4ccc(C)cc4c(=O)c3C2c2ccc(OC)cc2)nc1C (stereo not drawn) | · | · | · | · | · | 7%
O=C(O)CSCC(=O)N1CCN(c2cc(C(F)(F)F)nc3ccccc23)CC1 | 4% | -3 | 3% | -2% | -4 | -3%
CN(C)C(Cc1ccccc1)C(=O)c1cccs1 (stereo not drawn) | 12% | 13* | · | 7% | 39 | -34%
CCOc1nc(NCc2ccco2)nc(Nc2ccc(OC)cc2)n1 | · | 27* | -12% | -19% | 28 | -4%
COc1ccc(/C=C2\CCCc3c2nc2ccccc2c3C(=O)O)cc1OC | 35% | -2 | 6% | 13% | -12 | 20µM*
COc1ccc(OC)c(CCNC(=O)CC2Oc3ccc(C)cc3NC2=O)c1 (stereo not drawn) | 10µM* | -5 | 4% | · | -5 | 90%
COc1cccc(-c2nc(CS(=O)(=O)CC(=O)NCCc3ccccc3)c(C)o2)c1 | 30% | 12 | 0% | ? | 13 | -28%
Cc1ccc(-c2nc3ccccc3[nH]2)cc1NC(=O)COc1ccc(Cl)cc1Cl | · | · | · | · | · | 0%
O=C1CSC2(CCN(CCCN3c4ccccc4Sc4ccc(Cl)cc43)CC2)N1 | 8.5µM* | · | 0% | ? | · | ·
CC(=O)Nc1ccc(C(=O)CSc2nnnn2C(C)C)cc1 | ? | 21* | -4% | 27% | 81* | -2%
Cc1cc(C(=O)CSc2nc3ccccc3n2C)c(C)n1C | -16% | -2 | -3% | · | 8 | -2%
COc1cccc(Nc2nc(-c3ccc(O)cc3)cs2)c1 | 75% | 35* | -102% | 71% | 78 | -21%
CC(C)(C)c1ccc(Oc2ccc(NC(=O)c3ccco3)cn2)cc1 | 8.3µM* | -3 | -50% | 2.1µM* | 27 | 4%
O=C(C1CCC1)N1CCc2cc(S(=O)(=O)N3CCN(c4ccccn4)CC3)ccc21 | -2% | -5 | -14% | 10µM* | -1 | -8%
Cc1cc(C(F)(F)F)nn1CC(=O)NNC(=S)Nc1cccc(Cl)c1 | · | -2 | 6% | 2% | -14 | -3%
COc1ccc(CCNC(=O)Cc2ccc(OCc3ccccc3)c(OC)c2[N+](=O)[O-])cc1OCc1ccccc1 | ? | 5 | ? | · | 14 | -3%
